According to PubChem BioAssay AID1159580 (chemical genetic matrix, 2015):
In all, about 5,500 compounds went through this assay and about 2,000 (36%) were called active. About 18% were inconclusive and are not listed. Cut-off read from the data, not from the text of the source: active = normalized growth mostly below about 0.91 (no sharp cut-off); inconclusive = no clear call, values can overlap the other calls; inactive = mostly above about 0.92. Some of the results follow.

Test: chemical genetic growth profiling, strain panel (AID 1159580);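 note: tested at 20 µM; growth read once vehicle control cultures reached saturation at 30 °C; 1 = growth at the plate median or of vehicle wells; lower values mean less growth of the strain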
Details: growth OD
[1] = S. cerevisiae deletion strains, locus YNL128W, strain TEP1, active compounds read low
[2] = S. cerevisiae deletion strains, locus YPL241C, strain CIN2, active compounds read low

Measured: normalized growth

Cc1cn([C@H]2C[C@@H](N=[N+]=[N-])[C@@H](CO)O2)c(=O)[nH]c1=O
inactive: S. cerevisiae deletion strains, locus YAL040C, strain CLN3, active compounds read low 1 | S. cerevisiae deletion strains, locus YER002W, strain NOP16, active compounds read low 0.99 | S. cerevisiae deletion strains, locus YMR307W, strain GAS1, active compounds read low 0.999 | [1] 1.01 | S. cerevisiae deletion strains, locus YNL175C, strain NOP13, active compounds read low 0.983 | S. cerevisiae deletion strains, locus YNL197C, strain WHI3, active compounds read low 1 | S. cerevisiae deletion strains, locus YNL224C, strain SQS1, active compounds read low 0.974 | S. cerevisiae deletion strains, locus YOR083W, strain WHI5 (second series), active compounds read low 1.02 | [2] 0.995

CC(C)c1nc2ccccc2[nH]1
inactive: S. cerevisiae deletion strains, locus YAL013W, strain DEP1, active compounds read low 1.01 | S. cerevisiae deletion strains, locus YBR229C, strain ROT2, active compounds read low 1.03 | S. cerevisiae deletion strains, locus YCL061C, strain MRC1, active compounds read low 1.01 | S. cerevisiae deletion strains, locus YDL101C, strain DUN1, active compounds read low 1.03 | S. cerevisiae deletion strains, locus YDL134C, strain PPH21, active compounds read low 1.02 | S. cerevisiae deletion strains, locus YDR150W, strain NUM1, active compounds read low 0.993 | S. cerevisiae deletion strains, locus YEL061C, strain CIN8, active compounds read low 1.01 | S. cerevisiae deletion strains, locus YGR078C, strain PAC10, active compounds read low 1.01 | S. cerevisiae deletion strains, locus YHR030C, strain SLT2, active compounds read low 1.02 | S. cerevisiae deletion strains, locus YHR087W, strain rtc3, active compounds read low 1.03 | S. cerevisiae deletion strains, locus YJR043C, strain POL32, active compounds read low 1 | S. cerevisiae deletion strains, locus YJR075W, strain HOC1, active compounds read low 1.02 | S. cerevisiae deletion strains, locus YLR039C, strain RIC1, active compounds read low 1.01 | S. cerevisiae deletion strains, locus YLR058C, strain SHM2 (second series), active compounds read low 1.01 | S. cerevisiae deletion strains, locus YLR085C, strain ARP6, active compounds read low 1.03 | S. cerevisiae deletion strains, locus YLR262C, strain YPT6, active compounds read low 1 | S. cerevisiae deletion strains, locus YML094W, strain GIM5, active compounds read low 1.01 | S. cerevisiae deletion strains, locus YMR219W, strain ESC1, active compounds read low 1.01 | S. cerevisiae deletion strains, locus YMR263W, strain SAP30, active compounds read low 1.02 | [1] 1.01 | S. cerevisiae deletion strains, locus YNL153C, strain GIM3, active compounds read low 1.01 | S. cerevisiae deletion strains, locus YNL298W, strain CLA4 (second series), active compounds read low 1 | S. cerevisiae deletion strains, locus YNL322C, strain KRE1, active compounds read low 1.02 | S. cerevisiae deletion strains, locus YNR030W, strain Alg12, active compounds read low 1.01 | S. cerevisiae deletion strains, locus YOL006C, strain TOP1, active compounds read low 1 | S. cerevisiae deletion strains, locus YPL055C, strain LGE1, active compounds read low 1.04 | [2] 1 | S. cerevisiae deletion strains, locus YPR135W, strain CTF4, active compounds read low 1.05 | S. cerevisiae strains, strain wild type, active compounds read low 1.01
